Consider 68 molecules from PubChem BioAssay AID624255 (Broad Institute, 2012).

Each structure is given as a SMILES string. The whole screen tested about 77,000 compounds, of which about 4,600 (6%) were called active. Inconclusive results (about 1%) are left out. For the sample, actives were picked, then their nearest neighbours and some compounds at random. Unmarked numbers belong to inactive results.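 How the source made its calls: active means mean inhibition above about 93%, with at least 55% of replicates each passing it (limit read from the data, passing the limit was not always enough); inconclusive means only one of those two conditions holds; inactive means neither condition holds.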

This test is described as follows: T. cruzi intracellular proliferation inhibitors, primary screen, cell-based, beta-gal Tulahuen parasites, NIH3T3 host, luminescence (AID 624255). As to conditions: T. cruzi beta-gal in NIH3T3, GalScreen luminescence, 90 h; at 8.34 µM; active compounds read high.
With `O=C(Nc1ccc(C(F)(F)F)cc1)N[C@@H]1CC[C@@H](CCNC(=O)c2ccccc2F)O[C@H]1CO`, the inhibition is 57.5%.

Take `C[C@H](CO)N1C[C@H](C)[C@H](CN(C)C(=O)C2CC2)Oc2ncc(C#Cc3ccccc3)cc2C1=O`: the inhibition was 60.3%.

For `COc1ccc(S(=O)(=O)N2CCCCN3[C@H](C2)[C@H](c2ccc(C4=CCCC4)cc2)[C@@H]3CO)cc1`, the inhibition was 7.54%.

Turning to `C[C@H](CO)N1C[C@H](C)[C@@H](CN(C)C(=O)Nc2ccc3c(c2)OCO3)OCCCC[C@H](C)Oc2ccc(NC(=O)Nc3ccc(F)cc3)cc2C1=O`, the inhibition is -31.4%.

`CC(=O)N1[C@H](CO)[C@H](c2ccc(-c3ccccc3)cc2)[C@H]1CNC(=O)C1CC1`: the inhibition was -0.382%.

On to `C[C@@H]1CN([C@H](C)CO)C(=O)c2cc(NS(=O)(=O)c3ccc(Cl)cc3)ccc2O[C@@H](C)CCCCO[C@H]1CN(C)Cc1ccccc1`, for which the inhibition was 112% (active).

With `COCC#Cc1ccc2c(c1)O[C@@H](CN(C)S(C)(=O)=O)[C@H](C)CN([C@H](C)CO)S2(=O)=O`, the inhibition was 2.15%.

Consider `O=C(CC1CC1)N1[C@H](CO)[C@@H]2c3ccccc3N(S(=O)(=O)c3ccc(F)cc3)C[C@@H]21`, for which the inhibition was 18.3%.

In the case of `CCCC(=O)Nc1ccc2c(c1)OC[C@H](C)N(CCC)C[C@@H](C)[C@@H](OC)CN(C)C2=O`, the inhibition is -74.1%.

Turning to `O=C(N[C@H]1C=C[C@@H](CC(=O)N2CCN(c3ccccc3)CC2)O[C@@H]1CO)c1ccncc1`, the inhibition was -7%.

On to `COc1cccc(-c2ccc([C@H]3[C@H](CO)N4CCCCN(S(=O)(=O)c5cccs5)C[C@@H]34)cc2)c1`, for which the inhibition is 91.7%.

`C[C@@H]1CN([C@H](C)CO)S(=O)(=O)c2ccc(C#CCN(C)C)cc2O[C@H]1CN(C)C(=O)CC1CC1`: the inhibition is 92.5%.

As for `C[C@@H]1CN([C@H](C)CO)S(=O)(=O)c2ccc(C#CCN(C)C)cc2O[C@@H]1CN(C)C(=O)CN(C)C`, the inhibition was -40.2%.

In the case of `CCNC[C@@H]1[C@@H](c2ccccc2)[C@@H](CO)N1C(=O)Cc1ccccn1`, the inhibition was 31.9%.

Turning to `C[C@@H]1CN([C@@H](C)CO)S(=O)(=O)c2ccc(C#Cc3cccnc3)cc2O[C@@H]1CN(C)C`, the inhibition is -8.96%.

In the case of `N#C[C@@H]1[C@@H](c2ccc(C#Cc3cccc(F)c3)cc2)[C@H](CO)N1C(=O)C1CCOCC1`, the inhibition was 83.9%.

For the molecule `C[C@H](CO)N1C[C@H](C)[C@H](CN(C)C(=O)C2CCOCC2)Oc2ncc(C#Cc3ccccc3F)cc2C1=O`, the inhibition was -27.2%.

Regarding `C[C@@H]1CN([C@@H](C)CO)S(=O)(=O)c2ccc(C3=CCCCC3)cc2O[C@@H]1CN(C)C(=O)CN(C)C`, the inhibition is 84.4%.

Turning to `C[C@@H]1CN([C@@H](C)CO)C(=O)c2cc(NC(=O)Nc3cccc4ccccc34)ccc2O[C@@H]1CN(C)Cc1ccc(-c2ccccc2)cc1`, the inhibition is 84.4%.

Consider `COc1ccc(NC(=O)N(C)C[C@@H]2Oc3c(NC(=O)NC4CCCCC4)cccc3C(=O)N([C@@H](C)CO)C[C@@H]2C)cc1`, for which the inhibition was 99.3% (active).

In the case of `COc1ccc(S(=O)(=O)N(C)C[C@H]2OCCCC[C@H](C)Oc3ccc(NS(=O)(=O)c4ccc(F)cc4)cc3C(=O)N([C@@H](C)CO)C[C@@H]2C)cc1`, the inhibition was 108% (active).

Turning to `C[C@H]1CN([C@@H](C)CO)S(=O)(=O)c2ccc(C#CCN(C)C)cc2O[C@H]1CN(C)C(=O)c1ccccc1F`, the inhibition is 36.4%.

On to `O=S(=O)(N[C@@H]1CC[C@H](CCn2cc(-c3ccccc3F)nn2)O[C@H]1CO)c1ccc(F)cc1`, for which the inhibition is 41.8%.

Take `Cc1cccc(-c2ccc([C@H]3[C@@H](CO)N4CCCCN(Cc5cncnc5)C[C@H]34)cc2)c1`: the inhibition is 104% (active).

On to `N#C[C@@H]1[C@H](c2ccc(C#Cc3cccc(F)c3)cc2)[C@@H](CO)N1C(=O)C1CCCC1`, for which the inhibition was 97.3% (active).

For `C[C@H]1CCCCO[C@H](CN(C)Cc2ccccc2)[C@@H](C)CN([C@@H](C)CO)C(=O)c2cc(NC(=O)c3ccccc3)ccc2O1`, the inhibition is 102% (active).

As to `COc1ccc(NC(=O)Nc2ccc3c(c2)C(=O)N([C@H](C)CO)C[C@H](C)[C@@H](CN(C)C(=O)Nc2ccc(OC)cc2)OCCCC[C@H](C)O3)cc1`, the inhibition is -4.89%.

With `Cc1cc(C(=O)Nc2ccc3c(c2)C(=O)N(C)[C@@H]2CC[C@H](CC(=O)NC4CCCC4)O[C@@H]2CO3)no1`, the inhibition is -62.2%.

Take `COc1cccc(S(=O)(=O)N2CCCCN3[C@H](C2)[C@H](c2ccc(C#CC(C)C)cc2)[C@@H]3CO)c1`: the inhibition is 118% (active).

With `CCCC(=O)Nc1ccc2c(c1)OC[C@@H](C)N(CC1CCOCC1)C[C@H](C)[C@H](OC)CN(C)C2=O`, the inhibition is 7.69%.

On to `O=C(C[C@@H]1CC[C@H](NC(=O)Cc2ccccn2)[C@H](CO)O1)NCCc1ccncc1`, for which the inhibition is -62.5%.

On to `CN1c2ccc(-c3ccccc3)cc2[C@@H]2[C@@H](CCN2C(=O)NC2CCCC2)[C@H]1CO`, for which the inhibition is 6.51%.

As for `O=C(Nc1ccccc1)N1CCCCN2[C@H](CO)[C@@H](c3ccc(-c4ccccc4F)cc3)[C@H]2C1`, the inhibition was 45.9%.

On to `C[C@@H]1CN([C@@H](C)CO)S(=O)(=O)c2ccc(/C=C/c3ccccc3)cc2O[C@H]1CN(C)Cc1ccccc1`, for which the inhibition was 107% (active).

Consider `C[C@@H]1CN([C@@H](C)CO)S(=O)(=O)c2ccc(C#Cc3ccccc3)cc2O[C@@H]1CN(C)C(=O)Nc1ccccc1`, for which the inhibition is 113% (active).

Regarding `C[C@H]1CN([C@@H](C)CO)C(=O)Cc2cc(NS(=O)(=O)c3ccccc3)ccc2O[C@@H]1CN(C)Cc1ccc(C(=O)Nc2ccccc2N)cc1`, the inhibition was 21.9%.

Turning to `O=C(C1CCC1)N1C[C@H]2[C@@H](c3ccccc31)[C@@H](CO)N2C(=O)c1ccccc1F`, the inhibition was 5.17%.

Take `COc1ccc(CN(C)C[C@H]2OCCCC[C@@H](C)Oc3ccc(NS(C)(=O)=O)cc3C(=O)N([C@@H](C)CO)C[C@H]2C)cc1`: the inhibition was 89.5%.

Consider `CO[C@@H]1CN(C)C(=O)c2cc(NC(=O)C3CCC3)ccc2OC[C@H](C)N(Cc2nccs2)C[C@H]1C`, for which the inhibition was -2.54%.

For the molecule `O=S(=O)(c1ccc(F)cc1)N1CCCCN2[C@H](CO)[C@@H](c3ccc(C#CC4CCCC4)cc3)[C@H]2C1`, the inhibition was 88.5%.

Turning to `COc1ccc(CN(C)C[C@H]2Oc3ccc(NS(=O)(=O)c4ccc(Cl)cc4)cc3CC(=O)N([C@@H](C)CO)C[C@H]2C)cc1`, the inhibition was 96.7% (active).

As to `COc1ccc(S(=O)(=O)Nc2ccc3c(c2)CC(=O)N([C@@H](C)CO)C[C@H](C)[C@@H](CN(C)Cc2ccc(C(=O)O)cc2)O3)cc1`, the inhibition is -13.7%.

As for `CN(C)C(=O)[C@@H]1[C@@H](CO)[C@@H]2Cn3c(cccc3=O)[C@@H]2N1C(=O)C1CCC1`, the inhibition was -8.64%.

Take `CC(=O)N1CCCCN2[C@H](CO)[C@H](c3ccc(-c4ccccc4)cc3)[C@@H]2C1`: the inhibition was 72.8%.

Regarding `Cc1ccc(S(=O)(=O)Nc2ccc3c(c2)C(=O)N([C@H](C)CO)C[C@H](C)[C@@H](CN(C)Cc2ccccc2)OCCCC[C@H](C)O3)cc1`, the inhibition was 38.8%.

Take `C[C@@H]1CCCCO[C@@H](CN(C)C(=O)Nc2ccc(C(F)(F)F)cc2)[C@H](C)CN([C@H](C)CO)C(=O)c2cc(NC(=O)c3ccccc3)ccc2O1`: the inhibition was 94.9%.

For the molecule `C[C@@H]1CN([C@@H](C)CO)S(=O)(=O)c2ccc(C#CC3CCCC3)cc2O[C@H]1CN(C)S(C)(=O)=O`, the inhibition is -41.8%.

As for `COc1cccc(S(=O)(=O)N2CCCCN3[C@H](CO)[C@H](c4ccc(-c5ccncc5)cc4)[C@H]3C2)c1`, the inhibition is 111% (active).

Consider `CC(=O)N1[C@@H](CO)[C@H](c2ccccc2)[C@@H]1CN(C(=O)c1ccccc1)C(C)C`, for which the inhibition was 26.7%.

Take `C[C@H](CO)N1C[C@H](C)[C@@H](CN(C)C(=O)Nc2ccc3c(c2)OCO3)OCCCC[C@H](C)Oc2ccc(NC(=O)Nc3ccc4c(c3)OCO4)cc2C1=O`: the inhibition is 66.3%.

Consider `Cn1cnc(CCNC(=O)C[C@H]2CC[C@@H]3[C@H](COC[C@@H](O)CN3C(=O)Nc3ccc(Cl)cc3)O2)c1`, for which the inhibition is 33%.

As to `C[C@@H]1CN([C@H](C)CO)C(=O)c2cc(NC(=O)Nc3ccc4c(c3)OCO4)ccc2O[C@@H](C)CCCCO[C@@H]1CN(C)Cc1ccc2c(c1)OCO2`, the inhibition was 81.6%.

For the molecule `COc1ccc(-c2cnc3c(c2)C(=O)N([C@H](C)CO)C[C@H](C)[C@H](CN(C)S(=O)(=O)c2ccccc2)O3)cc1`, the inhibition was 37.7%.

For the molecule `CN1c2ccc(C3=CCCCC3)cc2[C@H]2[C@H](CCN2S(=O)(=O)c2ccccc2)[C@@H]1CO`, the inhibition was 86.7%.

As for `O=C(C[C@H]1C[C@H]2c3cc(NC(=O)CC4CC4)ccc3O[C@H]2[C@H](CO)O1)NCc1cc(F)ccc1F`, the inhibition was -48.8%.

For `O=C(c1cccnc1)N1C[C@H]2[C@@H](c3ccccc31)[C@@H](CO)N2C(=O)Nc1ccccc1F`, the inhibition was -1.74%.

For `CCNC(=O)[C@H]1[C@H](CO)[C@H]2Cn3c(cccc3=O)[C@H]2N1C(=O)C1CCCC1`, the inhibition is -9.09%.

For the molecule `COc1cccc(C#Cc2cnc3c(c2)C(=O)N([C@@H](C)CO)C[C@H](C)[C@@H](CN(C)C(C)=O)O3)c1`, the inhibition was -12.9%.

`C[C@@H]1CCCCO[C@H](CN(C)S(=O)(=O)c2ccc(F)cc2)[C@H](C)CN([C@@H](C)CO)C(=O)c2cc(NS(=O)(=O)c3ccccc3)ccc2O1`: the inhibition was 112% (active).

In the case of `COCC(=O)N1C[C@@H]2[C@H](c3ccccc31)[C@@H](CO)N2C(=O)C1CC1`, the inhibition is 65.2%.

Take `C[C@@H]1CN([C@@H](C)CO)S(=O)(=O)c2ccc(C3=CCCC3)cc2O[C@@H]1CN(C)Cc1ccncc1`: the inhibition is 69.1%.

Take `CN1C(=O)c2cc(NC(=O)C3CC3)ccc2OC[C@@H]2O[C@@H](CC(=O)NCC3CCCCC3)CC[C@@H]21`: the inhibition is -7.09%.

`O=S(=O)(NCC[C@H]1CC[C@@H](NS(=O)(=O)c2cccc(Cl)c2)[C@@H](CO)O1)c1cccc(F)c1`: the inhibition is 11.3%.

`CN1c2ccc(-c3ccccc3)cc2[C@@H]2[C@@H](CCN2C(=O)c2ccccc2F)[C@@H]1CO`: the inhibition was 83.7%.

As for `C[C@H](O)C#Cc1ccc([C@H]2[C@H](CO)N3CCCCN(C(=O)c4ccc(F)cc4)C[C@@H]23)cc1`, the inhibition is 66.2%.

In the case of `CC(C)NC(=O)Nc1ccc2c(c1)C(=O)N(C)[C@@H]1CC[C@H](CC(=O)NCC3CCCCC3)O[C@@H]1CO2`, the inhibition was -5.5%.

Turning to `CC(C)NC(=O)N1[C@H](C#N)[C@H](c2ccc(C#CC3CCCCC3)cc2)[C@H]1CO`, the inhibition was 107% (active).

Regarding `C[C@H](CO)N1C[C@H](C)[C@@H](CN(C)S(=O)(=O)c2ccccc2)Oc2ncc(-c3ccncc3)cc2C1=O`, the inhibition was 2.86%.

One may read the inhibition as the drop in the measured response relative to a control, in per cent.
